In the library only some 2.8% were active in any assay of this set; here they are far more common.
EWS-Fli block: EWS/Fli-driven NR0B1 reporter inhibitors, primary screen, A673 cells, NR0B1 luciferase, luminescence, MLPCN library | viability-normalised | inhibition, % at 12.6 µM | 350,000 compounds, 0.67% hits | AID 651661, 2012;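 active = mean inhibition of at least 50% after viability correction, with every replicate also passing that limit; inconclusive = mean reaches 50% but only one of two replicates passes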;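 note: firefly luciferase signal divided by Alamar Blue viability fluorescence both relative to DMSO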
TROY signal inh: inhibitors of TROY-driven NF-kB signaling, primary screen, Q293 LMP1-TROYcd cells, NF-kB luciferase, uHTS; 360,000 compounds, 0.98% hits; inhibition, % at 10 µM; Q293 LMP1-TROYcd NF-kB luciferase reporter, 4 h;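 active = compounds whose plate-normalised and pattern-corrected inhibition of the luciferase reporter signal at the single screening dose is 50% or more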
PAX8 reporter: inhibitors of PAX8-driven TPO luciferase reporter, primary screen, RMG-I cells, single concentration; inhibition, % at 12.6 µM; 360,000 compounds, 1.2% hits; SteadyGlo, 24 h;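 active = mean replicate inhibition at least 60% with every replicate also reaching 60%; inconclusive = only one of the two criteria is met; inactive = mean below 60% and not all replicates reaching 60%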;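 note: luciferase light reporting Pax8 driven TPO promoter activity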
LGR2 inh: inhibitors of bursicon-induced LGR2 CRE-luciferase signal, primary screen, cell-based, HEK293, CRE-luciferase reporter, bursicon stimulation. inhibition, % at 9.99 µM. 380,000 compounds, 0.35% hits. AID 720647, 2013. bursicon-stimulated, 4 h;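 active = drop in luminescence signal, shown as inhibition above about 50% in the replicate tests, limit read from the data, passing the limit was not always enough; inconclusive = probably only some replicates passing the limit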;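 note: agonist challenge used bursicon conditioned medium at about half maximal strength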
TWEAK-Fn14 inh: inhibitors of TWEAK-Fn14 signaling, primary screen, luciferase reporter cells, uHTS. TWEAK-stimulated Fn14 reporter cells, luciferase luminescence, 8 h. inhibition, % at 10 µM. 360,000 compounds, 2% hits. AID 1159606, 2016; in the data active = inhibition above about 50%
DNA binder FP: DNA binders by acridine orange displacement, dose response, counter-screen for EWS/Fli inhibitor project, biochemical, fluorescence polarization, cherry-pick; shares compounds with EWS-Fli block; salmon sperm DNA acridine orange fluorescence polarization; AC35, µM (series often up to 68 µM); 640 compounds, 2% hits; AID 720586, 2013;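 active = fitted curve reaches a 35% signal fall AC35 below twice the sample's top valid tested dose, actives reach about 48 µM in these data; inactive = the rest, including activity in the rising direction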;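 note: lower polarization ratio signals compound binding to DNA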
Of the large screens only hits and unclear results are named; the others gave an inactive call (follow-up assays come after a bar, where shown); ! = not confirmed by another sample.

CC(C)CN(C(=O)CN1CCOCC1)c1c(N)n(CC(C)C)c(=O)[nH]c1=O	EWS-Fli block 61 | DNA binder FP inactive
Cc1nn(-c2ccc(F)cc2)c2nc(N)c(C#N)c(-c3ccc(O)c(O)c3)c12	EWS-Fli block 57 | DNA binder FP inactive
CCS(=O)(=O)N1Cc2ccccc2CC1C(=O)Nc1nnc(SCc2ccc(C#N)cc2)s1 (stereo not given)	EWS-Fli block 66 | DNA binder FP inactive
COCc1cc(C)nc2sc(C(=O)NCCO)c(-n3cccc3)c12	EWS-Fli block 61 | DNA binder FP inactive
COc1ccc(/C=C2\SC(=O)N(CCCC(=O)Nc3ccc(C(=O)O)cc3)C2=O)cc1	EWS-Fli block 82, TROY signal inh 73, TWEAK-Fn14 inh 83 | DNA binder FP inactive
C[C@@H]1CN([C@H](C)CO)C(=O)c2cc(NS(=O)(=O)c3cn(C)cn3)ccc2O[C@@H]1CN(C)CC1CCCCC1	none (no result: TROY signal inh, PAX8 reporter, TWEAK-Fn14 inh)
C[C@H]1CCCCO[C@@H](CN(C)CC2CCCCC2)[C@@H](C)CN([C@@H](C)CO)C(=O)c2cc(NC(=O)Nc3ccc(F)cc3)ccc2O1	none (no result: TROY signal inh, TWEAK-Fn14 inh)
Cc1ccc(-c2nc3ccccc3s2)cc1S(=O)(=O)N1CCCC1	none (no result: PAX8 reporter)
C[C@@H]1CCCCO[C@H](CN(C)Cc2ccc(C(=O)O)cc2)[C@@H](C)CN([C@@H](C)CO)C(=O)c2cc(NC(=O)Nc3ccccc3)ccc2O1	none (no result: TROY signal inh, TWEAK-Fn14 inh)
Cn1c2ccccc2c(=O)c2ccc(C#Cc3ccccn3)cc21	none (no result: TROY signal inh, TWEAK-Fn14 inh)
C/C(CC(=O)NCc1ccco1)=N\NC(=O)COc1ccc(Cl)cc1Cl	none
C[C@@H]1CN([C@@H](C)CO)C(=O)c2cc(NS(=O)(=O)c3ccc(Cl)cc3)ccc2O[C@@H](C)CCCCO[C@@H]1CN(C)C(=O)Cc1ccccc1	none (no result: TROY signal inh, TWEAK-Fn14 inh)
CO[C@@H]1CN(C)C(=O)c2cc(NC(=O)c3ccno3)ccc2OC[C@H](C)N(S(C)(=O)=O)C[C@H]1C	none (no result: TROY signal inh, PAX8 reporter, TWEAK-Fn14 inh)
CO[C@@H]1CN(C)C(=O)c2cc(NC(=O)C3CC3)ccc2OC[C@H](C)N(C(C)=O)C[C@@H]1C	none (no result: TROY signal inh, TWEAK-Fn14 inh)
O=C1c2ccccc2C(=O)C1c1nccc2ccccc12	TROY signal inh 55, TWEAK-Fn14 inh 97 (no result: EWS-Fli block, PAX8 reporter, LGR2 inh)
Cc1cccc(S(=O)(=O)N2C[C@@H]3[C@H](c4ccccc42)[C@H](CO)N3C(=O)C2CC2)c1	none (no result: TROY signal inh, TWEAK-Fn14 inh)
COc1ccc2c(c1)sc1nc(-c3ccccc3)cn12	TROY signal inh 84.0, TWEAK-Fn14 inh 102.7 (no result: EWS-Fli block, PAX8 reporter, LGR2 inh)
O=[N+]([O-])c1ccc(-c2ccc(/C=N/O)o2)cc1	none
C=CS(=O)(=O)c1ccc(Oc2ccc(S(=O)(=O)C=C)cc2)cc1	EWS-Fli block 53, TROY signal inh 63, PAX8 reporter 98, LGR2 inh 102, TWEAK-Fn14 inh 102
O=C1ON=C(c2ccccc2)/C1=C/c1ccco1	none
C[C@H]1CN([C@@H](C)CO)C(=O)c2cccc(NS(=O)(=O)c3ccc(Cl)cc3)c2O[C@@H]1CN(C)C(=O)NC1CCCCC1	none (no result: TROY signal inh, TWEAK-Fn14 inh)
COC(=O)COc1ccc(S(=O)(=O)Nc2ccc3c(c2)OCCO3)cc1C	TROY signal inh 56, TWEAK-Fn14 inh 56
Cc1cccc(/C=N/Nc2ccc3ccccc3n2)c1	EWS-Fli block 74, TROY signal inh 84, LGR2 inh 79, TWEAK-Fn14 inh 93 | DNA binder FP inactive
C[C@@H]1CN([C@@H](C)CO)C(=O)Cc2cc(NC(=O)Cn3cnnn3)ccc2O[C@@H]1CN(C)S(C)(=O)=O	none (no result: TROY signal inh, TWEAK-Fn14 inh)
C[C@@H]1CN([C@H](C)CO)C(=O)Cc2cc(NS(=O)(=O)c3cccs3)ccc2O[C@@H]1CN(C)Cc1ccncc1	none (no result: TROY signal inh, TWEAK-Fn14 inh)
CO[C@@H]1CN(C)C(=O)c2ccc(NC(=O)c3ccc(F)cc3)cc2OC[C@H](C)N(C)C[C@@H]1C	none (no result: TROY signal inh, TWEAK-Fn14 inh)
Cc1ccc(C(=O)COC(=O)COc2ccccc2[N+](=O)[O-])s1	none
COc1ccc(-c2cc(CNc3nc(NC(C)C)nc4cc(-c5ccccc5)sc34)on2)cc1	EWS-Fli block 54, PAX8 reporter 104 | DNA binder FP inactive
Cc1noc(C)c1C(=O)Nc1sccc1C(N)=O	EWS-Fli block 76 | DNA binder FP inactive
Nc1cccc(-c2cn(-c3cc4cc(C#CC5(O)CCCCC5)ccc4oc3=O)nn2)c1	none (no result: LGR2 inh)
Cc1ccc(/C=N/Nc2ccc3ccccc3n2)o1	EWS-Fli block 53, LGR2 inh inconclusive, TWEAK-Fn14 inh 86 | DNA binder FP inactive
O=C(C[C@@H]1C=C[C@@H](NC(=O)C2CCOCC2)[C@@H](CO)O1)NCc1ccncc1	none (no result: TROY signal inh, TWEAK-Fn14 inh)
COc1ccc(-c2cn(-c3ccc(OC)cc3)c3[n+]2-c2ccccc2CC3)cc1	EWS-Fli block 74, PAX8 reporter 92 | DNA binder FP inactive
COc1ccc(S(=O)(=O)Nc2cccc3c2O[C@H](CN(C)Cc2ccc(C(=O)Nc4ccccc4N)cc2)[C@H](C)CN([C@@H](C)CO)C3=O)cc1	EWS-Fli block 57 (no result: TROY signal inh, PAX8 reporter, TWEAK-Fn14 inh) | DNA binder FP inactive
COCC(=O)Nc1ccc2c(c1)C(=O)N(C)C[C@H](OC)[C@@H](C)CN(Cc1cncnc1)[C@@H](C)CO2	none (no result: TROY signal inh, PAX8 reporter, TWEAK-Fn14 inh)
COc1ccc2c3c([nH]c2c1)[C@@H](CO)N(C(=O)NC(C)C)CC31CN(C(=O)C2CCCCC2)C1	none (no result: TROY signal inh, PAX8 reporter, TWEAK-Fn14 inh)
COc1ccc(S(=O)(=O)N2CCCc3nc(-c4ccc(F)cc4)ccc32)cc1	EWS-Fli block 60 (no result: TROY signal inh, TWEAK-Fn14 inh) | DNA binder FP inactive
C(=C\c1ccc(C2[C@H]3CNC[C@@H]2N3Cc2ccccn2)cc1)/c1ccccc1 (stereo not given in full)	EWS-Fli block 59! (no result: TROY signal inh, TWEAK-Fn14 inh) | DNA binder FP inactive
C[C@H](CO)N1C[C@H](C)[C@@H](CN(C)Cc2ccc(Oc3ccccc3)cc2)Oc2ccc(NC(=O)Cc3ccccc3)cc2CC1=O	none (no result: TROY signal inh, TWEAK-Fn14 inh)
CC1(C)CCc2cc(-c3ccnc(=S)[nH]3)ccc2O1	TWEAK-Fn14 inh 62.0 (no result: LGR2 inh)
CCN1CC(=O)N2[C@H](CO)[C@@H](c3ccc(-c4ccccc4F)cc3)[C@H]2C1	none (no result: TROY signal inh, TWEAK-Fn14 inh)
C[C@@H]1CN([C@@H](C)CO)C(=O)c2cc(NC(=O)Nc3ccc4c(c3)OCO4)ccc2O[C@@H](C)CCCCO[C@@H]1CN(C)Cc1ccc(C(F)(F)F)cc1	none (no result: TROY signal inh, TWEAK-Fn14 inh)
C[C@H]1CN([C@@H](C)CO)C(=O)c2cccc(NC(=O)Nc3cccc4ccccc34)c2O[C@@H]1CN(C)S(=O)(=O)c1cn(C)cn1	none (no result: TROY signal inh, PAX8 reporter, TWEAK-Fn14 inh)
C/C(=C\C(=O)c1ccccc1)NNc1nc2ccccc2s1	none (no result: EWS-Fli block, LGR2 inh)
N/C(=C\C(=O)c1cc(Cl)ccc1O)C(Cl)(Cl)Cl	EWS-Fli block 62, TWEAK-Fn14 inh 67 | DNA binder FP inactive
Cc1ccccc1-c1ccc(C2[C@@H]3CN(C(=O)c4ccc(F)cc4)C[C@H]2N3)cc1 (stereo not given in full)	PAX8 reporter 65! (no result: TROY signal inh, TWEAK-Fn14 inh)
O=C(c1cccc(S(=O)(=O)NCc2ccccc2)c1)N1CCN(c2ccccc2)CC1	EWS-Fli block 52 | DNA binder FP inactive
COc1ccc(N=C2C(=O)Nc3ccc(C)c(Br)c32)cc1	EWS-Fli block 70 | DNA binder FP inactive
